Pf growth 48h = Primary qHTS for delayed death inhibitors of the malarial parasite plastid, 48 hour incubation; Potency, µM (highest dose often 28.7 µM), for the others: top-dose activity change, negative = inhibition, most hits filed as inhibitors; P. falciparum luciferase growth in erythrocytes, 48 h; 310,000 compounds, 5.9% hits
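A one-generation exposure of luciferase-tagged malaria parasites in RPMI 1640/Albumax erythrocyte culture, 37 C and 5% CO2. Inhibition is inferred from decreased luminescence after adding detection reagent.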
AmpC detergent = qHTS Inhibitors of AmpC Beta-Lactamase (assay with detergent); AmpC hydrolysis of nitrocefin, absorbance 480 nm, 0.01% Triton; 370,000 compounds, 0.041% hits; Potency, µM (doses to about 114 µM), for the others: at the top dose activity change, negative = inhibition, actives largely listed as inhibitors; AID 485294, 2010;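 also: 0% = no-compound wells and -100% = no-enzyme wells; nearly all actives have a fitted effect of over 25% in size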
Target sequence (P00811 whole entry, looked up): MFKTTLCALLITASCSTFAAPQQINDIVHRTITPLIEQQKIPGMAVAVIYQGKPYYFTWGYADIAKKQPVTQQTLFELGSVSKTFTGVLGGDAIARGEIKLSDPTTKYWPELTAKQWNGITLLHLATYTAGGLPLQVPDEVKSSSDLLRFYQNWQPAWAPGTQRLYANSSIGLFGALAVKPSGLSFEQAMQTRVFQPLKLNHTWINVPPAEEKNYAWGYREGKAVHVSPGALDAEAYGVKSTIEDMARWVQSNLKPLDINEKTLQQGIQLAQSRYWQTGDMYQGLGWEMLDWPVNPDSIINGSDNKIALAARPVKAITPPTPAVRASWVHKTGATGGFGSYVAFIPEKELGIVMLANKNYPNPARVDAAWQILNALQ
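AmpC (5.3 nM in the dispensed reagent) in 20 mM phosphate pH 7.0 with 0.01% (detergent screen) or 0.0001% Triton X-100 was preincubated with compounds for 15 min at room temperature. Nitrocefin was then added from an 800 uM solution, and hydrolysis was followed at 480 nm.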
AMA1 RON2 block = qHTS for Inhibitors of AMA1-RON; Towards Development of Antimalarial Drug Lead: Primary Screen. Plasmodium falciparum AMA1 (3D7) - RON2 peptide interaction. AlphaScreen AMA1-biotinylated RON2 peptide binding. Potency, µM (top dose mostly 58.2 µM), for inactives: at the highest dose activity change, negative = inhibition, hits mostly inhibitors. 360,000 compounds, 0.2% hits;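 also: 0% = vehicle wells and -100% = peptide control; nearly all actives have a fitted effect of over 45% in size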
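AMA1 (3D7) with his tag at 25 nM final met compounds first, then biotinylated RON2 peptide at 25 nM; detection used donor plus acceptor beads, 10 µg/mL apiece, read by AlphaScreen after 30 min at room temperature.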
AmpC no deterg = qHTS Inhibitors of AmpC Beta-Lactamase (assay without detergent); AID 485341, 2010; AmpC nitrocefin hydrolysis, absorbance 480 nm, 0.0001% Triton; Potency, µM (doses to about 57.1 µM), without a hit: at the highest dose activity change, negative = inhibition, usual class: inhibitors; P00811; 330,000 compounds, 0.52% hits;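 also: plate controls were no compound for no effect and no enzyme for full effect; nearly all actives have a fitted effect of over 20% in size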
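AmpC (5.3 nM in the dispensed reagent) in 20 mM phosphate pH 7.0 with 0.01% (detergent screen) or 0.0001% Triton X-100 was preincubated with compounds for 15 min at room temperature. Nitrocefin was then added from an 800 uM solution, and hydrolysis was followed at 480 nm.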
HCV inhibitor = qHTS Assay for Inhibitors of Hepatitis C Virus (HCV) | Huh7.5.1 HCVcc-Cre infection, luciferase reporter, 44 h | Potency, µM (doses to about 41.8 µM), for the others: at the highest dose activity change, negative = inhibition, actives largely listed as inhibitors | 340,000 compounds, 3.4% hits | AID 651820, 2012
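HCVcc-Cre virus at an moi near 0.5 was added right after compound to cells cultured 4 h from seeding (1,000 cells/well). Luciferase activity was determined 44 h later, 15 min after substrate addition at RT.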
Pf growth 96h = Primary qHTS for delayed death inhibitors of the malarial parasite plastid, 96 hour incubation; 320,000 compounds, 6.9% hits; Potency, µM (top dose mostly 28.7 µM), for inactives: at the highest dose activity change, negative = inhibition, hits mostly inhibitors; P. falciparum luciferase reporter growth, 96 h
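Compounds incubated with erythrocytes infected by luciferase-expressing P. falciparum (2% hematocrit, 0.05% parasitemia final) for 96 hours, 37 C in 5% CO2. Growth inhibition scored as decreased luciferase luminescence.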
Active calls of the source: *; u = inconclusive; x = no result shown; [ ] = remark or other dose. An excerpt weighted towards active compounds, which were near 11% of everything screened. Calls follow the shape of the dose curve; as a rule, active = well fitted curve in the direction sought with a large enough effect; inconclusive = small, poorly fitted or top-dose-only effect, or another doubt; inactive = no such curve, though single readings can be large; an effect the other way counts as inactive or inconclusive. Unless noted, % is scaled to controls: 0 for no effect and ±100 for the full control effect; potency is read from the fitted curve at half-maximal effect.

SMILES	Pf growth 48h	AmpC detergent	AMA1 RON2 block	AmpC no deterg	HCV inhibitor	Pf growth 96h
Cc1ccc(N2CC(C)Cn3c2nc2c3c(=O)n(CC(=O)OCc3ccccc3)c(=O)n2C)cc1C (centres undefined)	u	-11%	-4%	1%	16%	10µM*
Cc1ccc(C)n1-c1nnc(N2CCCC(C(=O)Nc3ccc(C(C)C)cc3)C2)s1 (centres undefined)	x	-12%	x	x	x	x
O=S(=O)(Cc1ccccc1)c1cnc2ccccc2n1	10µM*	-6%	3%	-14%	5%	x
Cc1cc(C)n(CCc2nc3c4ccccc4nc(N4CCN(c5ccccc5F)CC4)n3n2)n1	x	20%	x	x	x	x
COc1ccccc1C(=O)Nc1ccnn1C1CCN(Cc2cnn(C)c2C)CC1	-5%	-1%	12%	-1%	-9%	6.6µM*
Cc1ccc(-c2noc(CSc3nnc(-c4ccncc4)n3-c3ccc(C)cc3)n2)cc1	u	-12%	-8%	146%	u	12µM*
O=C(O)CCC(=O)N1CCc2cc(S(=O)(=O)NCc3ccc(F)cc3)ccc21	x	-13%	x	x	x	x
Cc1ccc(S(=O)(=O)NCCc2cn3ccsc3n2)c(C)c1	x	4%	x	x	x	x
COc1cc2c3nnc(-c4ccc(F)cc4)c-3cn(Cc3ccc(C)cc3)c2cc1OC	0.33µM*	u	-1%	1%	6%	0.37µM*
COc1ccc(Cl)cc1NS(=O)(=O)c1cccc(C(=O)NCC2(N(C)C)CCCCC2)c1	u	-6%	9%	83%	u	15µM*
CCCCCCN(C(=O)CCCCCN1C(=O)NC(c2ccc(Cl)cc2)C(C(=O)OCc2ccccc2)=C1C)C(C(=O)NCCCC)c1ccc(OCC(=O)OC)c(C(=O)OC)c1 (centres undefined)	7.4µM*	u	x	48%	-8%[8.37 µM]	u
O=C1CSC(c2c(F)cccc2Cl)N1c1cccc(F)c1 (centres undefined)	u	-13%	u	-14%	-17%	12µM*
N#Cc1ccccc1OCC(=O)N1CCN(c2ccccc2F)CC1	x	16%	x	x	x	x
Cc1ccc(C)c(NC(=O)C(=O)NCCc2csc(-c3cccc(F)c3)n2)c1	x	-7%	x	x	x	x
CCCCN(CC)C(=O)CCn1c(=O)c2cccn2c2cccnc21	x	5%	x	x	x	x
Cc1ccc(NC(=O)CSc2nnc(COc3ccc(C#N)cc3)n2-c2ccccc2)cc1C	u	-18%	-3%	3%	u	10µM*
COc1ccc(Cl)cc1Nc1nc(-c2sc(NC(=O)c3ccco3)nc2C)cs1	15µM*	7%	12%	0%	2.5µM*	5.9µM*
CCn1c(N2CCN(S(=O)(=O)c3ccccc3C(F)(F)F)CC2)nc2ccccc21	u	-9%	-4%	17%	-25%	u
Cc1ccc2oc(-c3ccc(NC(=O)c4oc5ccc(Cl)cc5c4C)cc3)nc2c1	x	14%	x	x	x	x
CN(C)S(=O)(=O)c1ccc(N2CCCC2)c(C(=O)Nc2nc(-c3ccc(F)c(F)c3)cs2)c1	u	2%	-15%	-14%	-20%	10µM*
Cc1cccc(S(=O)(=O)NC(=O)C2(C)CCN2C(=O)Cc2cc(F)ccc2F)c1 (centres undefined)	x	x	40µM*	x	x	x
CCc1ccc(-n2nc(C)c3c(C)cc(=O)n(CC(=O)Nc4ccc(OC)c(OC)c4)c32)cc1	x	19%	x	x	x	x
COc1ccc2cc(C(=O)N3CCCC(Nc4ccc(F)cc4)C3)n(C)c2c1 (centres undefined)	-4%	2%	-26%	112%	u	5.9µM*
CCOc1ccc(S(=O)(=O)NCC(c2ccco2)S(=O)(=O)c2ccc(F)cc2)cc1 (centres undefined)	x	3%	x	x	x	x
Oc1cccc(/C=N/Nc2nn3cnnc3c3ccccc23)c1	12%	-1%	38%	-46%	5%	4%
SMILES	Pf growth 48h	AmpC detergent	AMA1 RON2 block	AmpC no deterg	HCV inhibitor	Pf growth 96h
CCOc1cccc(-c2cc(-c3n[nH]c(=S)n3CC)c3ccccc3n2)c1	13µM*	-5%	10%	-39%	-24%	12µM*
Cc1cc2c(cc1NS(=O)(=O)c1ccc(NC(=O)CC(C)C)cc1)n(C)c(=O)c(=O)n2C	x	-3%	x	x	x	x
CC1=NN(c2ccccc2)C(=O)/C1=C\c1cc(C)n(C)c1C	u	3%	-30%	91%	3%	9.3µM*
COc1ccc(OC)c(NC(=O)CCc2nnc3ccc(N4CCC(C)CC4)nn23)c1	u	4%	0%	155%	-13%	34%
CCOc1ccc(NC(=S)NCc2ccc3[nH]c(C)cc3c2)cc1	u	1%	53%	-47%	11µM*	-2%
CN1CCN(c2ccccc2NC(=O)c2ccc(-c3ccc(Br)cc3)o2)CC1	13µM*	-4%	-5%	-18%	u	4%
Cc1ccc(-n2c(SCc3cn4ccsc4n3)nc3ccccc3c2=O)cc1	u	9%	-16%	-11%	10µM*	x
COc1cc(Cl)c(NC(=O)c2cc(CN3CCCC3)on2)c(OC)c1	x	5%	x	x	x	x
CCC(C)(C)c1ccc(OCCCC[n+]2cccc(C)c2)c(C(C)(C)CC)c1	2.3µM*	5%	15%	127%	u	u
COC(=O)CNC(c1ccccc1)c1cc(Br)ccc1NS(=O)(=O)c1ccccc1 (centres undefined)	15µM*	u	0%	-44%	-15%	4%
COc1ccc(Cl)c2sc(N(Cc3cccnc3)C(C)=O)nc12	-4%	1%	-11%	5%	13µM*	u
COc1ccc(C(=O)Nc2ccc3nc4c(c(Nc5ccc(OC)c(OC)c5)c3c2)CCCC4)c(OC)c1	x	4%	x	x	x	x
Cc1cccc(OCCn2c(SCC(=O)O)nc3ccccc32)c1	x	7%	x	x	x	x
COc1ccc(-c2cc(C(=O)OCC(=O)c3c(N)n(C)c(=O)n(C)c3=O)c3ccccc3n2)cc1	21%	u	3%	-21%[11.4 µM]	u	40%
CCN(CC)S(=O)(=O)c1cccc(-c2nnc(SCC(=O)c3cc(C)n(C)c3C)o2)c1	u	u	8%	-21%	u	-19%
C=C(C)CSc1nc2sc3c(c2c(=O)n1Cc1ccccc1)CC(C)(CC)OC3 (centres undefined)	x	6%	x	x	x	x
COc1ccccc1N1CCN(c2ncnc3c2c(-c2ccccc2)cn3-c2cccc(C)c2)CC1	x	7%	x	x	x	x

High-throughput results as filed in PubChem.
